# From PubChem BioAssay
# The list is not random: actives were taken first. Their share in the collection is about 4.1%.
# rCAG binder: binders of r(CAG) RNA repeats, primary screen, biochemical, fluorescence | actives 1.3% (n = 370,000) | AID 651821, 2012 | inhibition, % at 3 µM | r(CAG) RNA repeat, TO-PRO-1 dye displacement fluorescence;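 active = inhibition above the plate cutoff, the mean of all test compounds on that plate plus 3 SD, cut at about 35% in these data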;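 also: higher means more dye released from RNA so lower well fluorescence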
# PRMT1 FP inh: PRMT1 methyltransferase inhibitors, primary screen, biochemical, fluorescence polarization; Protein arginine N-methyltransferase 1 (Homo sapiens), Q99873; recombinant PRMT1, activity-based probe fluorescence polarization; inhibition, % at 2.79 µM; actives 1.3% (n = 370,000); AID 652257, 2013;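 active = inhibition above about 21% made by adding two undisclosed values, limit read from the data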
# LEDGF integ inh: blockers of LEDGF/p75-dependent integrase strand transfer – biochemical, TR-FRET, high throughput, primary screen; TR-FRET IN-LEDGF/p75 DNA integration, Eu/Cy5; actives 0.64% (n = 370,000); inhibition, % at 3.7 µM; HIV-1 integrase (with human LEDGF/p75);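 active = inhibition above the screen-wide mean plus 3 SD, cut at about 13% in these data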;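 also: signal is the Cy5 over europium emission ratio at 671 and 618 nm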
# MBD2 DNA inh: inhibitors of MBD2 binding to methylated DNA, primary screen, biochemical, TR-FRET, DNA-binding domain, human | actives 0.31% (n = 370,000) | inhibition, % at 4.4 µM | MBD2 binding to methylated oligonucleotide; in the data active = inhibition above about 13%
# Target sequence (Q9UBB5 whole entry, looked up, the tested form may be a part): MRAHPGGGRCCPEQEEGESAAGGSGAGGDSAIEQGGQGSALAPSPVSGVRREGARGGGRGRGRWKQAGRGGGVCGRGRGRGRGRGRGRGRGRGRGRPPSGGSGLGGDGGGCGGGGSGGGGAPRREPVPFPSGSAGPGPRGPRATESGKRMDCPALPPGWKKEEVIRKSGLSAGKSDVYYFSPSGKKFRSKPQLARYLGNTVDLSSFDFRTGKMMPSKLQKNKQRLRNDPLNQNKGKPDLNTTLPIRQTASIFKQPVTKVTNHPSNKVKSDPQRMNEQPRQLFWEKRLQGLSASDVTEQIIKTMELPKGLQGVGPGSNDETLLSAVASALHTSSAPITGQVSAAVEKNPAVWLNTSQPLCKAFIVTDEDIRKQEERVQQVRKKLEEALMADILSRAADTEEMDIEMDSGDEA
# ABHD5 PLIN5 PPI: ABHD5-PLIN5 interaction inhibitors, primary screen, cell lysate, split luciferase complementation, luminescence; Perilipin-5 (Homo sapiens) + 1-acylglycerol-3-phosphate O-acyltransferase ABHD5 (Homo …; Split G. princeps luciferase complementation, 4 h; inhibition, % at 4 µM; AID 602281, 2012; actives 0.78% (n = 360,000);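 active = inhibition above the mean inhibition across every tested compound plus 3 SD, cut at about 22% in these data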
# UHRF1 MBD2 ctr: UHRF1 methylated DNA binding inhibitors, primary screen, counter-screen for MBD2 inhibitor project, biochemical, TR-FRET, human UHRF1, single concentration; E3 ubiquitin-protein ligase UHRF1 (Homo sapiens), Q96T88; actives 0.75% (n = 370,000); inhibition, % at 4.4 µM; UHRF1 binding to methylated oligo; in the data active = inhibition above about 21%;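 also: UHRF1 SRA domain binding a hemimethylated CpG hairpin DNA probe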
# rCAG bind conf: small molecules binding CAG repeat RNA – biochemical, fluorescence, confirmation; r(CAG) RNA repeat, TO-PRO-1 dye displacement fluorescence; shares compounds with rCAG binder; actives 70% (n = 4,300); inhibition, % at 3 µM;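 active = inhibition above a per-plate cutoff, the mean inhibition of sample wells plus 3 SD, cut at about 35% in these data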;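 also: loss of TO-PRO-1 fluorescence as compound displaces dye from 1x1 AA loop RNA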
# dCAG dye counter: displacement of TO-PRO-1 from CAG DNA duplex, counter-screen for rCAG RNA repeat binder project, biochemical, fluorescence, TO-PRO-1 dye, d(CAG) DNA oligo | actives 94% (n = 4,300) | inhibition, % at 3 µM | d(CAG) DNA oligo TO-PRO-1 dye displacement | AID 652068, 2013 | shares compounds with rCAG binder;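 active = inhibition above its plate's cutoff, the mean test-well inhibition plus 3 SD, cut at about 4.8% in these data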;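 also: hits displace the dye from DNA and so lower well fluorescence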
# dCAG dye DR: inhibitors of DNA CAG/GTC TO-PRO-1 complex, dose response, counter-screen for rCAG RNA repeat binder project, biochemical, fluorescence, TO-PRO-1 dye | DNA CAG/GTC duplex TO-PRO-1 dye displacement fluorescence | IC50, µM | shares compounds with rCAG binder | actives 20% (n = 250) | AID 686960, 2013; in the data active = IC50 below about 10 µM
# A number is an active result; 0 = inactive; - = no result given.
SMILES,rCAG binder,PRMT1 FP inh,LEDGF integ inh,MBD2 DNA inh,ABHD5 PLIN5 PPI,UHRF1 MBD2 ctr,rCAG bind conf,dCAG dye counter,others
Cc1cc(NS(=O)(=O)c2ccc(NC(=O)CCCOc3ccccc3C)cc2)no1,37.8,0,0,0,0,0,0,8.8,
COc1ccc(-c2ccc3c(n2)CCCN3S(=O)(=O)c2cccs2)cc1,0,0,0,0,-,0,-,-,
O=S(=O)(Nc1nc2ccccc2nc1N1CCN(c2ccccc2)CC1)c1ccc(F)cc1,69,0,0,0,0,0,67,28,
COc1ccc(NC(=O)CSc2nc(-c3ccco3)nc3cc(=O)[nH]n23)cc1Cl,54.4,0,0,0,0,0,35.7,13.8,
COc1ccc(NC(=O)Nc2c[nH]c(=O)[nH]c2=O)cc1,0,0,0,0,0,0,-,-,
O=C(c1ccccc1Cl)N1CCNCC1,0,0,0,0,0,0,-,-,
CCCCOCCCNC(=O)C[C@H]1C(=O)N(Cc2ccc(OC)cc2)C2=CCCC[C@@]21C(=O)OCC,0,0,0,0,-,0,-,-,
CCCCc1c(-c2ccccc2OC)ncn1Cc1ccc(OC)cc1,0,0,0,0,-,0,-,-,
COc1cccc(C2C(C(=O)c3cc4cccc(OC)c4o3)=C(O)C(=O)N2c2cc(C)on2)c1OC (configuration not stated),57,0,0,0,0,0,65,25,
CCOC(=O)[C@@]12CCCC3=C1N(CCC3)C(=O)[C@H]2CC(=O)NCC12CC3CC(CC(C3)C1)C2,0,0,0,0,-,0,-,-,
N#Cc1c(NC(=O)Cn2cnc3ccccc3c2=O)oc(-c2ccccc2)c1-c1ccccc1,43,0,0,0,0,0,0,14,
O=[N+]([O-])c1ccc2[nH]cc(S(=O)(=O)N3CCN(c4cccc(Cl)c4)CC3)c2c1,43,0,0,0,0,0,37,20,
Cc1ccc(Cc2c(-c3ccc(Cl)cc3)nc3c(C)cc(Br)cn23)cc1,0,0,0,0,0,0,-,-,
O=C(O)CN1C(=O)/C(=C\c2ccccc2OCc2ccccc2)SC1=S,73,0,0,0,0,0,73,33,dCAG dye DR=0
Cc1sc2nc(SCc3ccc(C(=O)O)cc3)n(Cc3ccco3)c(=O)c2c1C,54.6,0,0,0,0,0,57.5,20.0,
Cc1noc(NS(=O)(=O)c2ccc(NC(=O)c3cc(-c4ccccc4Cl)nc4ccccc34)cc2)c1C,83,0,0,0,0,0,75,34,dCAG dye DR=8.5
CCCCN(C(=O)c1cc(-c2ccc(F)cc2)nc2ccccc12)c1c(N)n(CCCC)c(=O)[nH]c1=O,0,0,0,0,0,0,-,-,
O=C1/C(=C\c2ccc(O)c(O)c2)SC(=S)N1Cc1ccccc1,64,0,0,0,0,0,69,38,
O=[N+]([O-])c1ccccc1S(=O)(=O)Nc1cccc(-c2ccc(N3CCOCC3)nn2)c1,0,0,0,0,0,0,-,-,
COc1cc(OC)cc(-c2c(-c3cccs3)c3cc(Br)ccc3n2C)c1,40,25,0,0,0,0,0,9.3,
COc1cc(/C=C2/C(=O)NN(c3cccc(C)c3)C2=O)ccc1OC(=O)c1ccco1,45.1,0,0,0,0,0,70.0,29.5,dCAG dye DR=0
CCC(=O)Nc1cccc(C(=O)c2ccccc2)c1,0,0,0,0,0,0,-,-,
C=CCn1c(SCc2c(C)noc2C)nc2sc3c(c2c1=O)CCCCC3,40,0,0,0,0,0,0,4.7,
COc1ccc(OC)c(CN2C(=O)CCCC2(C)c2nnnn2C2CCCC2)c1 (configuration not stated),0,0,0,0,-,0,-,-,
CN(C)CCN1CCN(C2CN(Cc3cn(Cc4cccc(C(F)(F)F)c4)nn3)S(=O)(=O)C2)CC1 (configuration not stated),0,0,0,0,0,0,-,-,
SMILES,rCAG binder,PRMT1 FP inh,LEDGF integ inh,MBD2 DNA inh,ABHD5 PLIN5 PPI,UHRF1 MBD2 ctr,rCAG bind conf,dCAG dye counter,others
O=C(Nc1cccc(S(=O)(=O)NC2=NCCC2)c1)c1cc(-c2ccco2)nc2ccccc12,41,0,17,24,0,30,43,25,
CC(/C=C1\SC(=S)N(NC(=O)c2ccccc2C)C1=O)=C\c1ccccc1,0,0,0,0,0,0,-,-,
COC(=O)c1cccc(Cn2ccc3ccc(-c4ccc5ccn(C(=O)c6cccc(OC)c6)c5c4)cc32)c1,0,0,0,0,-,0,-,-,
N#Cc1c(C(F)(F)F)cc(-c2cccs2)nc1SC(C(=O)O)c1ccccc1 (configuration not stated),77.8,0,0,0,0,0,77.5,31.1,dCAG dye DR=0
Cc1ccc(N2C(=O)CC(n3ccnc3)C2=O)cc1C (configuration not stated),0,0,0,0,0,0,-,-,
Cc1cc(NS(=O)(=O)c2ccc(NC(=O)c3oc4ccccc4c3C)cc2)no1,40.7,0,0,0,0,0,41.0,11.2,
CC(=O)Nc1ccc(C=NNc2ccc([N+](=O)[O-])cc2S(=O)(=O)Nc2ccccc2C(=O)O)cc1,57.0,0,0,0,0,0,88.7,64.8,
O=C(Nc1cccc(S(=O)(=O)NC2=NCCCCC2)c1)c1cc(-c2ccccc2)nc2ccccc12,0,0,0,0,0,0,-,-,
CCn1c(Cc2cccs2)nnc1SCC(=O)Nc1ccc2c(c1)OCCO2,0,0,0,0,-,0,-,-,
Cc1sc2nc(CN3CCOCC3)nc(Cl)c2c1C,0,0,0,0,0,0,-,-,
